The values below come from PubChem BioAssay (NCI).

Molecules are shown by their SMILES. About 83,000 compounds went through this panel and 20% of them were active in at least one assay; those are over-represented in the sample as a whole.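 Results are percent growth after 48 hours of single-concentration exposure. 100 means growth as in untreated cells, lower positive values show inhibition; negative values down to -100 show cell death.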 Values without a mark were called inactive. Activity calls are given as the source filed them. How the source made its calls: active means growth percent below 10; inactive means the rest.

The test system of this experiment is HL-60(TB) leukemia. The experiment in a line: NCI-60 one-dose screen, 48 h (100 = growth as untreated, 0 = no growth, -100 = all killed). The following applies: 10 µM unless noted.
As to `C#CCn1c(C)cc(C)c(C#N)c1=O`, the growth was 101%. With `CC(=O)/C=C/c1cc2cc(Cl)ccc2[nH]c1=O` the figure was 54.5%; with `COc1ccc(/C=N/C2=C(C#N)C(c3ccccc3)c3c(ccc4ccccc34)O2)cc1` (centres undefined), -18.1% (active). With `CCN1CCN(c2cc(C)nc(N(CCCNc3ccnc4cc(Cl)ccc34)Cc3ccc4c(c3)OCO4)n2)CC1` the figure was -67.3% (active); with `O=C(Nc1ncc(Cc2ccccc2Cl)s1)c1cccs1`, 58.5%. With `COc1ccc(/C=C/c2n[nH]c3ccc(N4CCOC4=O)cc23)cc1` the figure was -27.5% (active); with `C=CCNc1ccc2c3c(cccc13)C(=O)N(CC=C)C2=O`, 102%.

On to `C=CC1=C(C)C2=NC1=CC1=NC(=CC3=C(C)C4=C(O)C(C(=O)O)C(=C5NC(=C2)C(C)C5CCC(=O)O)C4=N3)C(CC)=C1C` (centres undefined), for which the growth was 89.4%.

On to `CCN(CC)c1ccc(CNc2ccnc3ccccc23)cc1`, for which the growth is 33.6%. Under `CC/C(Cc1ccccc1)=C(\c1ccc(OCCN2CCCCCC2)cc1)c1ccc(OC(=O)NCc2ccccc2)cc1` stands 37%.

Take `CCNCCNc1cc(-c2ccc(C#N)cc2)c(C#N)c2nc3ccccc3n12`: the growth was -45.4% (active). Under `COc1cc2nccc(Oc3ccc(NC(=O)C4(C(=O)Nc5ccc(F)cc5)CC4)cc3)c2cc1OC(=O)c1ccc(N)cc1` stands -43.9% (active); under `CCN(CC)CCNc1ccc(Cl)cc1Cl`, 92.9%; under `CN(C)C(=S)N=Nc1c(O)[nH]c2ccccc12`, -40.3% (active). With `c1ccc2cc(Cn3cc[n+](Cc4ccc5ccccc5c4)c3)ccc2c1` the figure was -33.6% (active); with `O=[N+]([O-])c1cc[n+]([O-])cc1`, 36.1%.

Regarding `CCCCNC(=O)Oc1ccc(/C(=C(/C)Cc2ccc(OC)cc2)c2ccc(OCCN3CCCCCC3)cc2)cc1`, the growth is 33.9%.

As for `N=c1sc(Cc2ccc(Cl)cc2)cn1CC(=O)c1ccc(F)cc1`, the growth is 94.8%. Take `O=[N+]([O-])c1cccc(-c2nc(-c3ccc(Cl)cc3Cl)cn2-c2ccccc2)c1`: the growth was 35.3%. As to `C1CNC(C2=NCCN2)=N1`, the growth is 109%. On to `COc1cc(C(=O)/C=C/c2cc(C(=O)c3cc(OC)c(OC)c(OC)c3)ccc2OC)ccc1N`, for which the growth was 3.92% (active). Under `O=C1c2cccc3cccc(c23)C(=O)N1Nc1nc(N2CCOCC2)nc(N2CCN(c3ccccc3)CC2)n1` stands 56.3%. With `C=CC(=O)Nc1cccc(-c2nc(SC)nc(NCCN3CCOCC3)c2C#N)c1` the figure was 94.9%.

For `CCOC(=O)CCC(=O)P(=O)(O)O`, the growth is 9.71% (active).
